Screening results (PubChem BioAssay)
HT1080NT lethal: kills 2HG-producing HT-1080-NT fibrosarcoma cells. HT-1080-NT fibrosarcoma viability, CellTiter-Glo ATP luminescence, 48 h. Potency, µM (doses to about 46.1 µM), for inactives: top-dose activity, negative = less viability, hits mostly cytotoxic. 360,000 tested, 1.6% active;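 note: NT is the 2HG producing partner of a matched IDH1 knockdown line; 0% = DMSO-treated cells and -100% = media-only wells without cells; nearly all actives have a fitted effect of over 55% in size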
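Luminescent CellTiter-Glo readout after 48 hours of compound exposure at 37 degrees C defined viability of HT-1080-NT cells. Activity was normalized to DMSO wells and cell-free media wells; concentration-response curves were fitted and assigned curve classes.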
KB-V1 MDR tox: KB-V1 MDR subline cytotoxicity; KB-V1 MDR cells viability, CellTiter-Glo, 72 h; Potency, µM (top dose mostly 46.1 µM), actives largely listed as cytotoxic; 400,000 tested, 3.4% active; AID 1347076; note: % is set by controls: 0 for no effect and ±100 for the full control effect; nearly all actives have a fitted effect of over 60% in size
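Potencies derive from concentration-effect curves fitted to normalized luminescence (CellTiter-Glo) of KB-V1 cells treated for 72 h at 37 degrees C in phenol-red-free DMEM containing 10% FBS.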
HT1080 IDH1KD tx: toxicity to HT-1080 IDH1 knockdown cells (counter line) | HT-1080 IDH1 knockdown viability, ATP luminescence, 48 h | Potency, µM (highest dose often 46.1 µM), for inactives: at the top dose activity, negative = toxicity, hits mostly cytotoxic | 360,000 tested, 2% active | AID 686971;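 note: 0% = DMSO wells and -100% = cell-free medium wells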
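Assay cells: HT-1080 with IDH1 knockdown, 750 per well, RPMI/5% FBS. Exposure: 48 h at 37 °C following 2 h pre-incubation. Read: CellTiter-Glo luminescence; fitted concentration-response, curve class assigned.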
SW480 rerep: induces DNA re-replication in SW480 colon adenocarcinoma cells; SW480 DNA re-replication, Hoechst DNA content imaging, 48 h; Potency, µM (top dose mostly 46.1 µM), without a hit: top-dose re-replication activation, most hits filed as activators; 340,000 tested, 1.8% active; AID 624297; note: % of control where 0% means no effect; nearly all actives have a fitted effect of over 55% in size
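Compounds, transferred as 23 nL by pin tool, were incubated with cells for 48 hr; DNA content per nucleus was then quantified by Hoechst staining and fluorescence plate imaging.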
KB-3-1 tox: kills parental KB-3-1 adenocarcinoma cells; KB-3-1 viability, CellTiter-Glo ATP luminescence, 72 h; AID 1347075; Potency, µM (highest dose often 46.1 µM), usual class: cytotoxic; 400,000 tested, 1.4% active; note: % is set by controls: 0 for no effect and ±100 for the full control effect; nearly all actives have a fitted effect of over 60% in size
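KB-3-1 cells, DMEM (no phenol red) + 10% FBS; compound by pin transfer, 72 h, 37 °C. Readout: CellTiter-Glo luminescence after 10 min. Data normalized, curve-fitted.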
MCF10A rerep: DNA re-replication induction in MCF 10a cells | MCF 10A DNA re-replication, Hoechst nuclear intensity, 48 h | Potency, µM (top dose mostly 46.1 µM), inactives show top-dose activity, positive = re-replication, hits mostly activators | 350,000 tested, 2.9% active | AID 624296; note: % of control where 0% means no effect; nearly all actives have a fitted effect of over 50% in size
The depositor's hits bear a star; i = inactive; ? = inconclusive; / = not tested or not shown; [ ] = another dose, or the depositor's remark. A selection: hits, their analogues and other compounds. The true share with any hit is near 8%. Calls come from the whole dose curve; as a rule, active = well fitted curve in the direction sought with a large enough effect; inconclusive = small, poorly fitted or top-dose-only effect, or another doubt; inactive = no such curve, though single readings can be large; an effect the other way counts as inactive or inconclusive. Potency is the fitted concentration of half-maximal effect.

SMILES	HT1080NT lethal	KB-V1 MDR tox	HT1080 IDH1KD tx	SW480 rerep	KB-3-1 tox	MCF10A rerep
C=CCn1cc(/C=C/c2cc[n+](C)cc2)c2ccccc21	?	i	?	?	4.1µM*	?
CCOc1ccc(N(C(C)C(=O)Nc2cc(Cl)ccc2OC)S(C)(=O)=O)cc1 (stereo not given)	/	?	/	/	3.7µM*	/
Nc1[nH][nH]c(=O)c1N=Nc1cccc(Cl)c1	-4%	?	-18%	-21%	i	-49%
O=C(N/N=C/c1cc(Br)c(O)c(Br)c1O)c1cccnc1	?	i	10µM*	?	?	12%
COc1ccc(OC)c(C2=NNC(=NCc3ccc4c(c3)OCO4)SC2)c1	-4%	i	-26%	-14%	i	-1%
COc1ccc(NC(=O)CSc2nc3ccccc3c(=O)n2CCC(=O)N2CCCCC2)cc1	0%	?	-11%	-1%	i	3%
O=C1c2cccc3cccc(c23)C(=O)C1(O)O	?	i	18µM*	?	i	21µM*
CCSc1nnc(NC(=O)c2cc(=O)c3cc(C)ccc3o2)s1	/	i	/	/	i	/
CCOC(=O)c1ccc(Oc2nc(N(C)C)nc(N(C)C)n2)cc1	1%	i	-3%	0%[9.22 µM]	i	-1%
Cc1ccc(NS(=O)(=O)c2ccc(NC(=O)C3CCCO3)cc2)cc1 (stereo not given)	-12%	13µM*	-8%	-4%	i	-2%
Fc1ccc(-c2cc3nc(-c4ccccc4)cc(N4CCOCC4)n3n2)cc1	9%	i	-1%	?	i	?
CCCN1C(=O)c2[nH]nc(-c3cc(Cl)c(C)cc3O)c2C1c1ccc(O)c(OC)c1 (stereo not given)	?	i	16µM*	2%	i	4%
CCc1nn2c(=O)cc(COC(=O)CNC(=O)c3ccccc3)nc2s1	/	i	/	/	i	/
O=C1CCCC2=C1C(c1ccco1)Nc1ccc3ccccc3c12 (stereo not given)	-10%	21µM*	?	-34%	i	0%
COc1cccc(/C=N/Nc2nnc(C)n2N)c1O	?	i	21µM*	?	i	21%
COc1cc(/C=C(\C#N)C(=O)NC(C)C)cc(Cl)c1O	-7%	i	-2%	1%	i	18%
C=CCOc1c(OC)cc(/C=N/Nc2cccc(C(=O)O)c2)c(Br)c1Br	?	i	?	2.1µM*	i	21µM*
Cc1cccc(C(=O)Nc2sc(-c3ccccc3)cc2C(=O)O)c1	-3%	i	-4%	1%	i	?
COc1ccccc1N(C(=O)CCl)c1cn(C(C)=O)c2ccccc12	1.5µM*	15µM*	7.3µM*	?	?	?
CC1CCN(CCOCCOc2ccc(Br)cc2Cl)CC1	-24%	23µM*	-29%	?	?	?
CCCS(=O)(=O)c1nnnn1-c1cccc(OC)c1	10µM*	i	6.3µM*	?	i	6.5µM*
CCCc1c(C(=O)N/N=C/c2ccoc2)nnn1-c1nonc1N	6%	i	8%	/	i	/
COc1cc(-c2nccc3cc4c(cc23)OCO4)cc(OC)c1OC	?	5.2µM*	4.6µM*	5.8µM*	4.1µM*	15µM*
CCOC(=O)Nc1ccc2nc(-c3cscn3)[nH]c2c1	?	3.7µM*	26µM*	/	2.6µM*	/
Cc1ccccc1C1N=C2Oc3ccccc3C=C2C(=O)N1 (stereo not given)	-17%	4.1µM*	-6%	/	7.3µM*	/
SMILES	HT1080NT lethal	KB-V1 MDR tox	HT1080 IDH1KD tx	SW480 rerep	KB-3-1 tox	MCF10A rerep
O=C(c1ccc(S(=O)(=O)c2ccccc2)cc1)N1CCc2ccccc2C1	-12%	18µM*	-2%	-4%	i	4%
COc1cccc(-c2cc(C(=O)Nc3cc(OC)c(OC)c(OC)c3)no2)c1	?	3.7µM*	?	?	?	3.7µM*
CC1(C)CC(NC(=O)c2ccc(Cl)c(Cl)c2)CC(C)(C)N1	0%	i	2%	-2%	i	22%
Fc1ccc2[nH]c3c(N4CCN(c5ccccc5)CC4)ncnc3c2c1	?	16µM*	21µM*	19%	i	?
Cc1ccc2c(c1)ncc[n+]2CC(=O)c1ccc(F)cc1	/	i	/	/	i	/
CN(C)CCCn1c(SCC(=O)N2c3ccccc3Sc3ccccc32)nc2ccccc2c1=O	18µM*	?	?	?	?	?
O=C(/C=C/c1cn(-c2ccccc2)nc1-c1cccc(Cl)c1)N1CCN(c2ccccn2)CC1	-29%	23µM*	-4%	6%	?	21%
Cc1ccc(NC(=O)CSc2nc3ccc(NC(=O)c4cccs4)cc3s2)c(C)c1	/	i	/	/	?	/
O=S(=O)(c1ccc(Cl)cc1)N1CCCC1c1nc2ccccc2s1 (stereo not given)	3%	i	-17%	1%	?	20%
O=C1C(c2ccc(C(F)(F)F)cc2)=C(Nc2ccc(Cl)cc2)c2ccccc21	/	i	/	/	i	/
O=C1CCCC2=C1C(c1ccc(Cl)cc1)C1C(=O)c3ccccc3C1=N2 (stereo not given)	?	i	?	15µM*	i	13µM*
c1ccc(CSc2nnc(SCc3ccccn3)s2)nc1	19%	16µM*	9%	4%	i	13%
COc1cccc(-c2nc(CS(=O)(=O)CC(=O)Nc3ccccc3Br)c(C)o2)c1	-1%	i	-1%	-1%	i	7%
Cc1ccc(NC(=O)CN2C(=O)CSc3ccc(S(=O)(=O)N(C)C)cc32)cc1C	/	i	/	/	i	/
Cc1ccc2oc(-c3ccc(C)c(NC(=S)NC(=O)c4cccs4)c3)nc2c1	13%	i	10%	-6%	i	10µM*
COc1ccc(CNC(=O)CSc2ncc(S(=O)(=O)c3ccc(C)c(Cl)c3)c(=O)[nH]2)cc1	/	i	/	/	i	/
